# Bioassay records: PubChem, University of Kansas High Throughput Screening Laboratory
# mHTT CaM bind – inhibitors of human mutant huntingtin-calmodulin interaction; P42858; AlphaScreen His-mHTT/GST-CaM binding, luminescence; inhibition, % at 15 µM; hit rate 3.6% among 190,000; AID 1671202
# Pf apPOL block – Pf-apPOL DNA polymerase inhibition; inhibition, % at 10 µM; Recombinant Pf-apPOL, molecular beacon fluorescence, 1.5 h; hit rate 0.25% among 210,000
# Hits are given with their value; – = inactive; · = not tested or not shown; ! = repeats disagree. Only a selection was taken, and hits are over-represented in it overall. Rule as the data show it: active = inhibition above about 50%; inactive = the rest.
SMILES,mHTT CaM bind,Pf apPOL block
COc1cc(C2Oc3c(OC)cccc3C3CC(c4ccco4)=NN32)cc(OC)c1OC (stereo not drawn),–,–
Cc1ccc2nc(-c3ccc(C)o3)c(NC(=O)C3CCCCC3)n2c1,55.7,–
COc1ccc(-c2nc3cccnc3n2C2CCN(C(=O)c3ccc(C)s3)C2)cc1 (stereo not drawn),65,–
CS(=O)(=O)N1CC(C(=O)Nc2ccc3c(c2)OCCO3)C2(CCCCC2)C1 (stereo not drawn),–,–
CCc1c(C)[nH]n(-c2nn[nH]n2)c1=O,100,·
Cc1nc2cc(NC(=O)COc3ccccc3)ccc2s1,–,–
Cc1ccc(S(=O)(=O)Nc2cccc(C(=O)Nc3nnc(-c4cccs4)o3)c2)cc1,82,–
Cc1ccc(NC(=O)N2CC3CCCN3c3ccccc32)cc1C (stereo not drawn),84.1,–
O=C(c1ccc2c(c1)C1C=CCC1C(c1ccc([N+](=O)[O-])cc1)N2)N1CCCCCC1 (stereo not drawn),95.5,–
CC1(C)CC(N)CC(C)(C)N1,–,–
Cc1cccc(N2CCn3c2nc2c3c(=O)n(C)c(=O)n2C)c1,–,–
COc1ccc(-n2nc(C(C)(C)C)cc2NC(=O)C2CCC2)cc1,–,–
CN1CCc2cc(C(CNS(=O)(=O)c3ccc(Cl)s3)N3CCOCC3)ccc21 (stereo not drawn),99,–
Nc1nc(NC(=O)c2ccc(Cl)cc2)nn1-c1ccccc1,–,–
CC1CCN(C(=O)C2c3ccccc3CCN2CC(=O)Nc2cccc(Cl)c2)CC1 (stereo not drawn),59,–
Cc1ccccc1NC(=O)Cc1nc(-c2ccccc2)n[nH]1,–,–
COc1cccc(OCc2noc(-c3cccc(Cl)c3)n2)c1,–,–
COCCCNC(=O)NC1(C(F)(F)F)Oc2ccc(Cl)cc2O1 (stereo not drawn),–,–
Cc1cc([N+](=O)[O-])cc(/C=C2\C(=O)NN(c3ccc(Br)cc3)C2=O)c1O,–,–
O=C(Cc1ccc(Cl)cc1)Nc1ncc([N+](=O)[O-])s1,98.4,–
COC(=O)c1scc(C)c1Cl,·,–
O=S(=O)(NCCNc1ccc(Nc2ccccn2)nn1)c1ccccc1C(F)(F)F,97,–
CC(C)c1ccc(CN2CC(C(=O)Nc3ccccc3)CC2=O)cc1 (stereo not drawn),–,–
O=S(=O)(Nc1ccccc1F)c1ccc2[nH]c3c(c2c1)CCCC3,56,–
C=CCNC(=O)C1CC=CCC1C(=O)Nc1ccccc1 (stereo not drawn),–,–
SMILES,mHTT CaM bind,Pf apPOL block
O=C(Nc1ccccn1)c1c(O)c2cccc3c2n(c1=O)CCC3,–,–
CN(C)c1ccc(C=NCC23CCC4CC(CC(C4)C2)C3)cc1,–,–
COCCN=C1Nc2ccccc2NC12CCCN(C(=O)c1ccc(C)c(F)c1)C2 (stereo not drawn),–,–
COc1ccc(/C=C2\CCCC3=C2OC(N)=C(C#N)C3c2ccc(OC)c(OC)c2)cc1OC (stereo not drawn),–,–
CC(C)C(=O)Nc1cccc(I)c1,–,–
O=C(c1ccc(F)cc1F)N1CCN(c2ccc(-c3cccnc3)nn2)CC1,–,–
Cc1oc(C2CCN(C(=O)c3ccc(C(C)(C)C)cc3)CC2)nc1C(=O)N1CCCCC1,–,–
Cc1ccc(N=C(NOCc2cccc([N+](=O)[O-])c2)c2nonc2N)cc1,–,–
Cc1ccc(NCN2C(=O)C3CCC(C)CC3C2=O)cc1 (stereo not drawn),–,–
Cc1cc(C)c(C)c(OCCCCN2CCOCC2)c1,–,–
CCC1CCCCN1C(=O)CSc1nc2c(c(=O)n1-c1ccc(F)cc1)SCC2 (stereo not drawn),–,–
O=C1N=C(c2ccccc2)S/C1=C\c1cccs1,62,–
Fc1cccc2c1NC(c1ccc(Cl)cc1)C1CC=CC21 (stereo not drawn),59,–
Cc1ccc2nc(N3CCC(C(=O)NCCC(C)C)CC3)[nH]c2c1,–,–
COc1ccccc1C(NC(C)=O)c1cc(Cl)c2cccnc2c1O (stereo not drawn),71,–
COc1ccc(NC(=O)N2CCc3nc4cc(-c5ccccc5)[nH]n4c(=O)c3C2)c(OC)c1,–,–
O=C(Oc1ccc2c(c1)OC(=Cc1ccccc1)C2=O)c1ccco1,–,–
CC1(C)Cc2c(sc(NC(=O)CN3C(=O)C4CC=C(Cl)CC4C3=O)c2C#N)CO1 (stereo not drawn),–,–
Cc1c(Cl)cccc1S(=O)(=O)NCCC1CCN(C(=O)c2ccc(F)cc2)CC1,51.3,–
Cc1cc(Sc2cc(C)c(O)c(C(C)(C)C)c2)cc(C(C)(C)C)c1O,–,·
COc1ccc(C=C2Oc3c(ccc4c3CN(Cc3ccccn3)CO4)C2=O)c(OC)c1OC,–,–
COc1ccc(C)cc1NC(=O)C1CCN(S(=O)(=O)c2ccc(Br)s2)CC1,–,–
CC(C)c1ccc(N2C=C(C#N)S(=O)(=O)c3c(F)cccc32)cc1,–,–
COc1cc(C)c(C)cc1S(=O)(=O)Nc1cccc(-c2ccc(N3CCCC3)nn2)c1,77,–
Cc1cc(C)n(-c2ccc(=O)n(CCNC(=O)CCn3cnc4ccccc4c3=O)n2)n1,–,–
SMILES,mHTT CaM bind,Pf apPOL block
NC(=O)c1nc(-c2ccccc2F)n2c1CCCCC2,–,–
COc1ccc(-c2nc3cccnc3n2C2CCN(C(=O)c3ccc(Cl)s3)C2)cc1 (stereo not drawn),70,–
O=C(CSc1nnc(COc2ccccc2)o1)NCc1ccco1,–,–
Cc1ccn2c(NC(=O)C3CCCC3)c(-c3ccccc3)nc2c1,–,–
C=CCOc1ccccc1/C=C1/C(=O)N(c2ccc(Cl)c(Cl)c2)N=C1C,–,–
Oc1ccc2ccccc2c1C(c1cccs1)N1CCCCC1 (stereo not drawn),·,–
COc1ccccc1-c1cc2c(c3c1ccn3C)C1CCC2O1 (stereo not drawn),–,–
O=C(CSc1cn(CCNC(=O)c2ccccc2F)c2ccccc12)NC1CCCCC1,–,–
CCOc1ccc(S(=O)(=O)N=C(Nc2ccccn2)c2ccccc2)cc1,–,–
Nc1ccc2c(c1)C1C=CCC1C(c1ccc([N+](=O)[O-])cc1)N2 (stereo not drawn),98,–
COc1cccc(CNc2ccc3c(c2)CCC3)c1,67,–
Fc1ccc(C2Nc3c(Cl)cccc3C3C=CCC32)cc1 (stereo not drawn),–,–
O=C(Cc1cccc(F)c1)N1CCCC(c2ccnc(Nc3cccc(F)c3)n2)C1 (stereo not drawn),73,–
O=C(CSc1nnc(NC(=O)CCc2ccccc2)s1)Nc1ccc([N+](=O)[O-])cc1,–,–
CN(C)c1ccc(C=Cc2ccc3ccccc3[n+]2C)cc1,·,–
COc1ccccc1CC(=O)N1CCN(c2ccc(-c3ccccn3)nn2)CC1,100,–
CC(C)(C)N=C1Nc2ccccc2NC12CCCN(C(=O)c1ccccc1)C2 (stereo not drawn),82,–
CCc1ccccc1N1C(=O)CCC1(C)C(=O)NCCCOC(C)C (stereo not drawn),–,–
O=C(NCc1cccs1)C1CCCN(c2ccc(-n3cccn3)nn2)C1 (stereo not drawn),56.8,–
